Compounds with a hit are over-represented: about 3.2% of the library has one in this group of screens.
Tau FP inhib – qHTS for Inhibitors of Tau Fibril Formation, Fluorescence Polarization | Microtubule-associated protein tau (Homo sapiens), P10636 | K18 P301L tau heparin fibrillization, Alexa594 FP, 6 h | Potency, µM (top dose mostly 57.7 µM), hits mostly inhibitors | 280,000 compounds, 0.39% hits | AID 1468, 2008; also: nearly all actives have a fitted effect of over 55% in size
Target sequence (P10636 561-689 P618L limits assumed): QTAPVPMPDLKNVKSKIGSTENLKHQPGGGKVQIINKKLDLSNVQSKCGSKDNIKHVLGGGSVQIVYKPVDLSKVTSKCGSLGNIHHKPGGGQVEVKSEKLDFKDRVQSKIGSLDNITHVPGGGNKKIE
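Quantitative HTS format: compounds meet 15 uM recombinant K18 P301L tau and Alexa 594-tau tracer in 100 mM sodium acetate pH 7; 20 uM heparin triggers fibrillization at 37 C over 6 hr; FP gives the signal.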
TRb SRC2 PPI – qHTS for Inhibitors of the Interaction of Thyroid Hormone Receptor and Steroid Receptor Coregulator 2; TRbeta-SRC2 peptide binding, fluorescence polarization; receptor liganded with 1 µM T3; Potency, µM (top dose mostly 106 µM), usual class: inhibitors; 280,000 compounds, 0.065% hits; Thyroid hormone receptor beta (Homo sapiens), P10828; also: nearly all actives have a fitted effect of over 50% in size
Target sequence (P10828 whole entry, looked up): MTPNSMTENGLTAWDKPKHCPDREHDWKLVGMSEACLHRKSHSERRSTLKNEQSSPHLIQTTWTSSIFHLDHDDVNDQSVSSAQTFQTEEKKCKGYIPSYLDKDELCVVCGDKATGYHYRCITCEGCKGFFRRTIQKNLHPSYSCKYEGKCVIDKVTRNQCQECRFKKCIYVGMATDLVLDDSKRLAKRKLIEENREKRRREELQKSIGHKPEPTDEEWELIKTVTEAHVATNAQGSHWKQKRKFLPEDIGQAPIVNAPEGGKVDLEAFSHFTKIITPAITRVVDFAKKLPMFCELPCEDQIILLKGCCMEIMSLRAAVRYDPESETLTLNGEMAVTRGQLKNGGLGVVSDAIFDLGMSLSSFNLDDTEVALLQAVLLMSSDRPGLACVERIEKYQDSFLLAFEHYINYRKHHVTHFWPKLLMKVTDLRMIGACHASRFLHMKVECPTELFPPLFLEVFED
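TRb LBD 0.6 uM + Texas Red SRC2 peptide 20 nM, 1 uM T3, Tris buffer w/ 5% DMSO; compound pinned, 5 h RT; FP read ex 555/em 632; normalized to unbound and bound controls.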
Tau ThT inhib – qHTS for Inhibitors of Tau Fibril Formation, Thioflavin T Binding; AID 1460, 2008; 270,000 compounds, 2.1% hits; Potency, µM (series often up to 57.4 µM), hits mostly inhibitors; recombinant tau K18 P301L, heparin-induced fibrillization, ThT fluorescence; Microtubule-associated protein tau (Homo sapiens), P10636; also: nearly all actives have a fitted effect of over 55% in size
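ThT emission at 510 nm, taken 1 hr after adding 30 uM dye, quantifies aggregates formed when 20 uM heparin acts on human tau K18 P301L for 6 hr at 37 C.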
Tau fluor counter – Counterscreen qHTS for Inhibitors of Tau Fibril Formation, Fluorescence Polarization; tau K18 P301L Alexa594 fluorescence, heparin fibrillization; Potency, µM (top dose mostly 57.7 µM); 280,000 compounds, 0.93% hits; AID 1463, 2008; also: nearly all actives have a fitted effect of over 55% in size
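Human tau K18 P301L (15 uM unlabeled, 0.24 uM Alexa 594-labeled) in 100 mM sodium acetate pH 7 with 20 uM heparin, 6 hr at 37 C. ThT 30 uM added, 1 hr ambient; Alexa 594 FP and total fluorescence read at 555/632 nm.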
TR SRC2 fluor cs – Total Fluorescence Counterscreen for Inhibitors of the Interaction of Thyroid Hormone Receptor and Steroid Receptor Coregulator 2; AID 1479, 2009; 280,000 compounds, 0.29% hits; TRb/SRC2 Texas Red total fluorescence interference; Potency, µM (top dose mostly 106 µM); active = well fitted curve in either direction with a large enough effect; inconclusive = small, poorly fitted or top-dose-only effect
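Human TRb ligand-binding domain at 0.6 uM with 20 nM Texas Red SRC2 peptide in Tris buffer containing 1 uM T3 and 5% DMSO, incubated with compound 5 h at ambient temperature. Total fluorescence (555/632 nm) calculated as parallel + 2 × perpendicular.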
RGS12 GoLoco inh – qHTS Assay for Inhibitors of RGS12 GoLoco Motif Activity (Red Fluorophore); Gai1:RGS12 GoLoco peptide FP, rhodamine, 10 min; Potency, µM (titrated, usually from 61.6 µM), usual class: inhibitors; 230,000 compounds, 0.44% hits; AID 880, 2007; active = well fitted inhibition curve with a large enough effect, not every such curve was filed as active; inactive = no such curve, though single readings can be large or run the other way; also: nearly all actives have a fitted effect of over 30% in size
Numbers stand for hits; i = inactive; ? = inconclusive; nt = no result shown; [ ] = remark or other dose. Unless noted, calls follow the shape of the dose curve; as a rule, active = well fitted curve in the direction sought with a large enough effect; inconclusive = small, poorly fitted or top-dose-only effect, or another doubt; inactive = no such curve, though single readings can be large; an effect the other way counts as inactive or inconclusive.

SMILES | Tau FP inhib | TRb SRC2 PPI | Tau ThT inhib | Tau fluor counter | TR SRC2 fluor cs | RGS12 GoLoco inh
Cn1c(-c2nc(-c3ccccc3)cs2)nc2ccccc21 | i | i | i | i | i | i
COCCCNC(=O)c1ccccc1Oc1ccccc1 | i | i | i | i | i | i
COC(=O)c1c(-c2cccs2)csc1NC(=O)c1ccc(Cl)cc1 | ? | i | 13µM | i | i | nt
CCOc1cc(C2C(C(=O)OC)=C(C)NC3=C2C(=O)c2ccccc23)cc(Cl)c1O (stereo unspecified) | ? | i | ? | 7.9µM[quencher] | i | nt
N#C/C(=C\c1ccc(-c2ccccc2[N+](=O)[O-])o1)C(N)=O | i | i | i | i | i | i
C/C=C/C/C=C\CCCCCCCCOC(C)=O | nt | i | nt | nt | i | nt
S=C(NCc1ccccc1)NNc1nc2ccccc2[nH]1 | ? | i | 28.2µM | ? | i | i
O=C(O)/C=C/C(=O)Nc1ccc(SC(F)(F)C(F)(F)C(F)(F)F)cc1 | i | 32µM | i | i | i | i
NS(=O)(=O)c1ccc(N/N=C/c2ccccc2C(=O)O)c([N+](=O)[O-])c1 | i | i | ? | i | i | i
NS(=O)(=O)c1ccc(N/N=C/c2ccc(O)c(O)c2O)c([N+](=O)[O-])c1 | 5.01µM | i | 2µM | 2µM[quencher] | ? | i
Cc1ccc(S(=O)(=O)N=C=O)cc1 | nt | i | nt | nt | i | nt
COc1c(C=O)c(=O)[nH]c2c(OC)cccc12 | i | i | i | i | i | i
Cc1ccc(OCC(=O)Nc2ccc3nc(Nc4cccc(Cl)c4)cc(C)c3c2)cc1 | i | i | i | ? | i | nt
CO[C@@H]1/C=C\O[C@]2(C)Oc3c(C)c(O)c4c(O)c(c(CN5CCN(C)CC5)c(O)c4c3C2=O)NC(=O)/C(C)=C\C=C[C@@H](C)[C@@H](O)[C@H](C)[C@@H](O)C(C)[C@H](OC(C)=O)[C@@H]1C (stereo partly specified) | nt | nt | nt | nt | nt | i[14.2 µM]
COC(=O)c1ccccc1NC(=O)COC(=O)c1ccccc1N=Nc1ccc(N(C)C)cc1 | i | i | 4.5µM | ? | i | i
COc1ncc2nc(-c3ccccc3)c(=O)n(-c3ccccc3)c2n1 | nt | nt | nt | nt | nt | i
CCOC(=O)C1=CC(OC(CC)CC)C(NC(C)=O)C(N)C1 (stereo unspecified) | i | i | i | i | i | 32µM
O=C(NCc1nc2cccnc2n1Cc1ccc(F)cc1)c1ccccc1C(F)(F)F | i | i | i | i | i | nt
COC(=O)CN1C(=O)[C@@H]2[C@H](C1=O)[C@@H]1CC(C(=O)OC)=C[C@@H](C(=O)OC)C3C1=C(C(=O)[C@@]3(C)NC(=O)c1ccccc1)[C@@H]2C (stereo partly specified) | nt | i | nt | nt | i | nt
COc1ccc(/C(C)=N/Nc2nc3ccccc3nc2C)cc1OC | ? | i | 13µM | ? | i | i
CCOC(=O)Cc1c(Cl)c2ccccc2[nH]c1=O | i | i | i | i | i | i
CC1Cc2ccccc2N1S(=O)(=O)c1nnc(NC(=O)c2ccccc2Br)s1 (stereo unspecified) | i | i | 13µM | ? | i | nt
Cc1cccc(C(=O)n2nc(-c3cccnc3)nc2NCc2ccccc2)c1 | i | i | ? | ? | 0.0089µM[quencher] | nt
COc1cc(/C=C2\SC(c3ccccc3)=NC2=O)cc(Cl)c1O | ? | i | 4.5µM | ? | i | i
C=C1c2cccc(O)c2C(O)=C2C(=O)[C@]3(O)C(O)=C(C(N)=O)C(=O)[C@@H](N(C)C)[C@@H]3[C@@H](O)[C@H]12 | ? | i | ? | ? | 32µM[quencher] | i
SMILES | Tau FP inhib | TRb SRC2 PPI | Tau ThT inhib | Tau fluor counter | TR SRC2 fluor cs | RGS12 GoLoco inh
CCC(=O)N1CCc2cc(S(=O)(=O)NCCC(=O)NC(C)c3ccccc3)ccc21 (stereo unspecified) | i | i | i | i | i | nt
COc1ccc(/C=C2\SC(c3ccc(C)cc3)=NC2=O)cc1OC | ? | i | 11µM | ? | i | i
COc1ccc2c(n1)Sc1nc3ccccc3nc1N2 | i | i | 1µM | 4µM[quencher] | i | i
CCN(CC)CCOc1ccc(-c2nc3cc(Cl)ccc3s2)cc1 | nt | i | nt | nt | i | nt
C[C@H]1Cc2c(COc3ccccc3)nc3c(c2CO1)CN(C(=O)C1CCCCC1)CC3 | i[11.6 µM] | i[11.2 µM] | i[11.5 µM] | i[11.6 µM] | i[11.2 µM] | i[14.2 µM]
N[C@@H](Cc1c[nH]c2ccc(O)cc12)C(=O)O | ? | i | 28µM | ? | i | i
Cc1cccc(N2C(S)=C(C#N)C(=O)NC23CCCCC3)c1 | ? | i | 32µM | i | i | i
COc1ccc(NC(=O)CSc2nc(-c3ccc(OC)cc3)[nH]c2-c2ccc(OC)cc2)cc1 | i | i | i | 8.9µM[quencher] | i | nt
CCCN1CCC(=O)N(CCSc2ccc(Br)cc2)CC1 | nt | i | nt | nt | i | nt
O=C(N/N=C1/C[C@@H](O)[C@@H](O)[C@@H]2[C@@H]3C(=O)N(C[C@@H]4CCCO4)C(=O)[C@H]3CC[C@H]12)OCc1ccccc1 | ? | i[11.2 µM] | i[11.5 µM] | i[11.6 µM] | i[11.2 µM] | nt
CO[C@@H]1COC(=O)C/C=C\[C@@H](C)COC(=O)[C@H](Cc2ccccc2)NC(=O)C/C=C\[C@H]1C | i[11.6 µM] | i[11.2 µM] | i[11.5 µM] | i[11.6 µM] | i[11.2 µM] | nt
CCCn1c(C)nc2c(Nc3ccccc3)nc(C)nc21 | i | i | i | i | i | i
C/C(=N\Nc1ccc([N+](=O)[O-])cc1)c1ccc(O)cc1 | i | i | 3.16µM | ? | i | i
COc1ccccc1Nc1nc(-c2sc(NC(=O)c3ccc([N+](=O)[O-])cc3)nc2C)cs1 | ? | i | 3.5µM | 10µM[quencher] | i | i
C=CC(=O)OCCCCCCOC(=O)C=C | nt | i | nt | nt | i | i
CCC(C)C(=O)Nc1nc(C)c(-c2csc(Nc3cc(OC)ccc3OC)n2)s1 (stereo unspecified) | ? | i | ? | 14µM[quencher] | i | i
COc1cc2cc(CN(Cc3nnnn3Cc3ccco3)C3CCCCC3)c(=O)[nH]c2cc1OC | ? | i | 15.8µM | ? | i | i
CC(C)CC(CSc1ccc(Br)cc1)N1CCN(C)CCC1=O (stereo unspecified) | nt | i | nt | nt | i | nt
CCn1c(/C=C/N(C)c2ccccc2)[n+](CC)c2ccc(Cl)cc21 | i | i | i | i | i | 1µM
COc1ccc(-c2ccc(/C=N/NC(=O)c3cccnc3)o2)c([N+](=O)[O-])c1 | ? | i | 2.8µM | i | i | i
COc1nc(Cl)cn(-c2ccc(C)cc2)c1=O | i | i | i | i | i | i
CCN1/C(=C2\OC(=S)N(C)C2=O)C=Cc2ccccc21 | i | ? | ? | i | i | i
CCOC(=O)CC1=NN(c2ccccc2)C(=O)/C1=C\c1ccc(N(C)C)cc1 | i | i | 25µM | ? | i | i
